High-throughput results: PubChem, several laboratories
CYP2C19 activ – increases human CYP2C19 enzyme activity; P33261; recombinant CYP2C19, luciferin-H EGE luminescence; active compounds read high; 0 = fully inhibited enzyme, 1 = untreated enzyme; activation factor at 5 µM; 96,000 tested, under 10 active; AID 1025;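 active means activation factor of at least 2 at 5 µM in the primary screen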
Target sequence (P33261 whole entry, looked up): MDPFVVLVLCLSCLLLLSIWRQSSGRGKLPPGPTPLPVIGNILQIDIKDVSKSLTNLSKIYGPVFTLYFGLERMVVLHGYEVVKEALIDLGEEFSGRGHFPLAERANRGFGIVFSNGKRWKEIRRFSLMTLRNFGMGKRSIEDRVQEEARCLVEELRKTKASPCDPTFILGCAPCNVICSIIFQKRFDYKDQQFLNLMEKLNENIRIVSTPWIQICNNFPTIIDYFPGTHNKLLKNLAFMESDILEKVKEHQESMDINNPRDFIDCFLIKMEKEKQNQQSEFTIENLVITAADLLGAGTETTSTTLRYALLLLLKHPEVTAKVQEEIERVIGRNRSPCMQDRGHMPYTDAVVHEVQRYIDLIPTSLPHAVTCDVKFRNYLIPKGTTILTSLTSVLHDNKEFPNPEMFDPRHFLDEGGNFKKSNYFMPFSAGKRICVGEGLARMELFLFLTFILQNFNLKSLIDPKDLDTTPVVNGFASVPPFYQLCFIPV
CYP2C9 inhib – inhibitors of human CYP2C9. P11712. 20% of 96,000 active. inhibition, % at 5 µM. CYP2C9 Supersomes, luciferin-H conversion, luminescence. AID 777;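 active means blocking of liver enzyme CYP2C9 beyond about 50% at 5 µM, limit read from the data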
sEH activator – activators of human soluble epoxide hydrolase | P34913 | purified human sEH enzymatic activity, activator screen | activation, % at 2 µM | 0.04% of 91,000 active; in the data active means activation above about 37%
CYP2C19 inhib – inhibitors of human CYP2C19 | P33261 | CYP2C19 Supersomes, luciferin-H EGE luminescence, 30 min | inhibition, % at 5 µM | 21% of 96,000 active;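 active means CYP2C19 inhibition above a set limit at 5 µM in the primary screen, cut at about 50% in these data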
CYP2C9 activ – increases human cytochrome P450 2C9 activity; P11712; recombinant CYP2C9, luciferin-H conversion, luminescence; active compounds read high; factor 1 = untreated enzyme, 0 = blocked; activation factor at 5 µM; 1.4% of 96,000 active; AID 1024;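 active means activation factor of 2 or more for CYP2C9 at a 5 µM dose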
sEH inh – inhibitors of human soluble epoxide hydrolase | P34913 | recombinant human sEH enzymatic activity assay | inhibition, % at 2 µM | 0.34% of 91,000 active | AID 707; in the data active means inhibition above about 80%
Of the large screens only hits and unclear results are named; the others gave an inactive call. An excerpt weighted towards active compounds, which were near 27% of everything screened.

CN(c1ccccc1C(=O)O)S(=O)(=O)c1ccc2c3c(cccc13)C(=O)N2	none (no result: CYP2C19 activ, CYP2C9 inhib, CYP2C19 inhib, CYP2C9 activ)
CCc1ccc(/C=C/C(=O)c2c(C)cc(C)[nH]c2=O)cc1	CYP2C19 inhib 80
COc1ccc(-c2cn3ccc4ccccc4c3n2)cc1	none (no result: CYP2C19 activ, CYP2C9 inhib, CYP2C19 inhib, CYP2C9 activ)
Cn1c(SCC(=O)NC(C)(C)C)nnc1-c1ccc(C(C)(C)C)cc1	CYP2C9 inhib 53 (no result: sEH activator, sEH inh)
COc1ccc(OCC(O)COc2ccc(OC)cc2)cc1	CYP2C19 inhib 89 (no result: sEH activator, sEH inh)
CCOC(=O)CSc1nnc(CSc2nc3sc4c(c3c(=O)[nH]2)CCCC4)n1-c1ccccc1	CYP2C9 inhib 70, CYP2C19 inhib 74 (no result: sEH activator, sEH inh)
CC(=O)n1c2c(c3ccccc31)OC(N)=C(C#N)C2c1ccc(C(C)C)cc1 (stereo unspecified)	CYP2C9 inhib 72.2
CCC(=O)NC(=S)Nc1cccc(C(C)=O)c1	none
Cc1c(NC(=O)CSc2nnc3sc4ccccc4n23)c(=O)n(-c2ccccc2)n1C	none
Cn1cc(S(=O)(=O)Nc2cccc(F)c2)c(=O)n(C)c1=O	none
COC(=O)C1=C(N)Oc2cc(C)n(Cc3cccnc3)c(=O)c2C1c1ccc(OC)c(OC)c1 (stereo unspecified)	none
C=CCc1ccc(OCCCCN2CC(C)OC(C)C2)c(OC)c1 (stereo unspecified)	none
CCN1CCN(S(=O)(=O)c2ccc3ccccc3c2)CC1	CYP2C19 inhib 71, CYP2C9 activ 2
CN(C)c1nc2sc3c(c2c(=O)n1C)CC(C)(C)OC3	none
CCC(C)[C@H](NC(=O)Nc1cccc(OC)c1)C(=O)OC (stereo partly specified)	CYP2C19 inhib 54.7
CC(C)(C)CNc1cc(N2CCCC2)ccc1[N+](=O)[O-]	none
COC(=O)c1ccc(N2CCCCC2)c(NS(=O)(=O)c2ccc(C)cc2)c1	CYP2C9 inhib 87
Cc1c(Cl)cccc1NC(=S)NN1CCOCC1	CYP2C19 inhib 67.4
Nc1cc(Cl)c(N)cc1Cl	none
O=c1[nH]cnc2c([N+](=O)[O-])cccc12	none
COc1ccccc1N(CC(=O)Nc1ccccc1C)S(C)(=O)=O	none (no result: CYP2C19 activ, CYP2C9 inhib, CYP2C19 inhib, CYP2C9 activ)
O=C1NCCN1Cc1ccc(F)cc1	none
CCOc1ccc(S(=O)(=O)NCCC(=O)OC(C)C(=O)N2CCc3ccccc32)cc1 (stereo unspecified)	CYP2C19 inhib 50.3, CYP2C9 activ 2.1 (no result: sEH activator, sEH inh)
CCc1cccc2c(=O)c(C(=O)NCCN3CCOCC3)c[nH]c12	none
Cc1cc(C)n(-c2ccc(C(=O)OCC(=O)c3c(N)n(C)c(=O)n(C)c3=O)cc2)n1	none (no result: sEH activator, sEH inh)
Cc1cc(C2C(=O)C(C(=O)c3ccc(Cl)cc3)C(=O)CC2(C)C)on1 (stereo unspecified)	none (no result: sEH activator, sEH inh)
COc1cccc(N2CCN(C(=O)CN(C)S(=O)(=O)c3ccc4c(c3)CCC(=O)N4)CC2)c1	none
CC1=C(CC/C(C)=N/NC(N)=S)C(C)(C)CCC1	none (no result: CYP2C19 activ, CYP2C9 inhib, CYP2C19 inhib, CYP2C9 activ)
O=C(c1ccncc1)c1ccc(NS(=O)(=O)c2ccc(Br)s2)cc1	CYP2C9 inhib 99
Cc1ccc2c(c1)C(c1ccccc1)N(C(=O)c1ccc(Br)o1)CC(=O)N2 (stereo unspecified)	CYP2C9 inhib 74.2
Cc1ccc(O)c(-c2cc3ccccc3[nH]2)c1	CYP2C9 inhib 80, CYP2C19 inhib 54
COc1ccc(CNC(=S)Nc2cc(C)cc(C)c2)cc1	CYP2C9 activ 2
CCn1cc(/C=C(/C#N)S(=O)(=O)c2ccccc2)cn1	CYP2C9 activ 3
Cc1ccc(NC(=O)c2ccc(CNc3c(N4CCOCC4)c(=O)c3=O)cc2)cc1	none (no result: sEH activator, sEH inh)
CCOC(=O)C1CCCN(C(=O)c2ccc3c(c2)NC(=O)C(N2CCOCC2)S3)C1 (stereo unspecified)	none
CS(=O)(=O)N(CC(=O)Nc1cc(Cl)ccc1Cl)c1ccccc1Cl	CYP2C9 inhib 77, CYP2C19 inhib 96
CCOC(=O)c1cc2c(ccn2C)n1Cc1ccccc1C	none
CCCCc1nc(N)c(C#N)c(-c2ccco2)c1CCC	none (no result: CYP2C19 activ, CYP2C9 inhib, CYP2C19 inhib, CYP2C9 activ)
CC12CCC(C(=O)NCc3ccco3)(OC1=O)C2(C)C (stereo unspecified)	none
O=C(CSc1nnc(-c2cccs2)n1-c1ccccc1)N1CCOCC1	none
Cc1ccc(-n2c(Cc3cccs3)nnc2SCC(=O)Nc2ccc(S(N)(=O)=O)cc2)cc1	CYP2C9 inhib 74, CYP2C19 inhib 63
